# Measurements as given in the supplement of paper PMC6555819.
# Test system: VDR:RXRa (NR concentration 270 nM, RXRa partner concentration 90 nM)
# Assay: PBM binding z-score (relative to random genomic background probes); higher = stronger binding; sequences stand for … in GC…GCGATTGACAGCGTAGAATGAAGG
# Protocol: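 Protein-binding microarray (Agilent 4x180K custom design, double-stranded 60-nt probes: 5' GC cap, 34-nt variable region, 24-nt constant primer region; full probe sequence given). Purified or IVT nuclear receptor:RXRα heterodimers (3:1 NR:RXRα, mostly 270:90 nM) or homodimers were incubated for 1 h in PBS with 2% milk and no ligand, then detected with Alexa488 antibodies. Fluorescence from o1-orientation probes (~5 replicates averaged) was converted to z-scores against 500 random hg19 background probes. Variable regions are seed direct-repeat (DR0–DR5) sites, all their single-nucleotide variants and half-site ablations.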
row,Sequence,PBM binding z-score
1,GCATATAGGCAATACAAGGTGAAAGTCCGATTGT,0.0245
2,CCTAGTGGGCCATTCAGAGGTCATTGATCATATG,3.85
3,CAAACTAGGTCAAGGTCAAGGTCGGTTTGTGCCA,5.24
4,TCATATTGGTAAACAGGTGAAAGTCCGTAAGTTA,1.08
5,TCATATAGGTAAAAGGTGGAAGTCGGTGTGGTAA,1.11
6,ATCGAAAGGTCGAAGGTGAGTTTACCCACCCGAA,4.33
7,CCTACTGGGACAAAAAGGTCATTGATGCCGATAA,4.78
8,AGAAAGAGGTTACCAAAGATCAGGGAAACGCTTG,1.3
9,TCGAGTTGGTTACCAATGGGGCATTCAGCTTTCT,-0.461
10,TGTCAAAGTTCAAAGGTATCGTAAGTATCCACAC,4.75
11,CGAACTAGGTCAGCCAGGACAGTGAATACATTGA,3.1
12,CGAACTAGGTCAGAACTGGACAGTGAAGGATGAT,0.181
13,ATCGAAAGGACGAAGGTGAGTATACCCACCCGAA,-0.276
14,GGAACGAGGGCACGTTGATAGCAGAGTTTGATGG,0.909
15,GCAGACAGGTGAAAGGCAGGTAACTCAGGGTGGC,-0.303
16,TAGCCTAGGTCATGCGGGCCAGGATAGTGTCGGC,2.76
17,GTACCAAGGTGAATAGGTCCTTGATGAGTAGGCG,0.968
18,ATCTCTAGTTAACAAGTTCAGTGAAAGAGAGGAC,2.52
19,CGATCGAGGGCATGAGTTGATAGCAAATGCCGAT,0.973
20,AGAATGAGGTGATACGTAGATCAGGGAAGAAAGT,-0.0206

row,Sequence,PBM binding z-score
1,CAAACGAGGGCATGAGTTGATAGCAAATGCCGAT,1.58
2,CCAACTAGGTCACCGGAAGGTCAAAGTCCGCATG,5.87
3,TCCAGCAGGCCAGAGGGTCACTCAAGAGGTACGG,1.34
4,CCTTACGGGTCTCTGACAGGTTATAGCATTTGGA,-0.307
5,CCTTACGGGTCACTGACAGGTTATAGTATTTGGA,3.85
6,TAGCCTAGGTCAGGGGCCAGTATACCACGCGAAC,0.706
7,CCTACTAGGCCAAGGTCATTGATCAGTCAAAGCA,3.48
8,TCATATAGGTAAAAGGTGAAAATCGGTGTGGTAA,1.65
9,CCGATTGGGGCAAGGTTACCATAACGCACAGCCA,0.0829
10,ATCCAAAGGTCGACGAGGTGAGTATACACCGTTT,5.23
11,GCATATTGGTAATACAAGGTGAAAGTCCGATTGT,-0.16
12,ACTAACGGGTCAACGAGGTTATAGCACGCGTATA,7.41
13,ATCTCAAGGTAAGACTCAGTTCAGTGAAGAACGC,1.27
14,GGAACGAGGGCACAGTTGATAGCATCTGTCGACG,0.453
15,ATCTCTAGGTAAGACTAAGTTCAGTGAAGAACGC,1.7
16,GCAGACAGGTGAAACGTAGGTAACTCAGGGTGGC,-0.315
17,ATCGAAAGGTCGTGGGGTGAGTATACAGAAAGGC,4.83
18,TGAATGAGGTTAACGATCAGGGAACGTGGCGTCG,1.05
19,AGTCAAAGCTCAGGACGAGGTAACGTAAAGCACG,-0.317
20,CCTGCTAGGTCAGGGTCAGCTAATCTACAGTATG,2.86
